Only some compounds are listed: those with a hit (about 2.8% of all), similar ones and a draw of the others.
Pol iota inh – blocks human DNA polymerase iota activity. Potency, µM (top dose mostly 115 µM), for inactives: at the top dose activity, negative = inhibition, usual class: inhibitors. AID 588590. actives 1% (n = 390,000). Pol iota fluorescent replication assay, 10 min; also: potency is read from the fitted curve at half-maximal effect
Target sequence (Q9UNA4 whole entry, looked up): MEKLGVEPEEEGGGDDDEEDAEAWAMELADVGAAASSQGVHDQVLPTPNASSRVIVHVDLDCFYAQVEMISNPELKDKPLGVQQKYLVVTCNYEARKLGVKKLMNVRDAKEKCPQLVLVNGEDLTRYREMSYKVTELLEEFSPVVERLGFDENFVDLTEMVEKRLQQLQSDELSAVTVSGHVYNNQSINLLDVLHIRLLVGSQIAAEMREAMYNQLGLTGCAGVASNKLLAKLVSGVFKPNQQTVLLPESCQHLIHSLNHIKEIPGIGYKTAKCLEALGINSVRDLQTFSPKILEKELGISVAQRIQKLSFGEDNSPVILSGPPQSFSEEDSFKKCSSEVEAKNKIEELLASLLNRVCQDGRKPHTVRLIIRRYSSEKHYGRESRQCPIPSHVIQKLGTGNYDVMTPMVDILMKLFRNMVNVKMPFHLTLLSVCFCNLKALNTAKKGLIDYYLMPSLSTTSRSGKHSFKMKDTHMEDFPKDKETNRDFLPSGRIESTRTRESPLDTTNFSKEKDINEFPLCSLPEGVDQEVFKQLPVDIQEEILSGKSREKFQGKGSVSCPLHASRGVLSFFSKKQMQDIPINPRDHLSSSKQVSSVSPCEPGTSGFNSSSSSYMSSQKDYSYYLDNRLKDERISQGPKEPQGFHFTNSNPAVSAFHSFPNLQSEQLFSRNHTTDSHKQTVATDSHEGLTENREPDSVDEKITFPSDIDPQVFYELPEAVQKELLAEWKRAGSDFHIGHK
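Pol iota at 10 nM preincubated 15 min with compounds at room temperature; reaction started with fluorescent substrate, 50 nM final. Fluorescence read kinetically at 0 and 10 min; buffer-only wells as negative control.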
Pol eta inh-1 – DNA polymerase eta (human) inhibition | recombinant Pol eta, fluorescent DNA replication assay | Potency, µM (titrated, usually from 114 µM), for inactives: at the top dose activity change, negative = inhibition, hits mostly inhibitors | actives 1.2% (n = 390,000) | AID 588591; also: potency is read from the fitted curve at half-maximal effect; % is scaled to controls: 0 for no effect and ±100 for the full control effect
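Pol eta (10 nM) was preincubated with compounds for 15 min at room temperature, after which fluorescent replication substrate (50 nM final) was added to start the reaction. Fluorescence was read kinetically at 0 and 10 min.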
Pol kappa inh-1 – DNA polymerase kappa (human) inhibition. Q9UBT6. purified Pol kappa, fluorescent DNA synthesis assay, 10 min. Potency, µM (doses to about 107 µM), for inactives: at the top dose activity, negative = inhibition, most hits filed as inhibitors. actives 0.53% (n = 400,000). AID 588579; also: potency is read from the fitted curve at half-maximal effect; % is scaled to controls: 0 for no effect and ±100 for the full control effect
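10 nM Pol kappa was preincubated with compounds for 15 min at room temperature. Reaction started with 50 nM (final) substrate. Fluorescence read kinetically at 0 and 10 min.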
PI5P4Ka inh – PI5P4K alpha (human) kinase inhibition; P48426; PI5P4Kalpha enzyme, ADP-Glo luminescence, 60 min; stronger effect = lower value; max response, %; actives 1.2% (n = 330,000); AID 652105; active = max response of -50% or lower; inconclusive = between -30% and -50%; inactive = -30% or higher; also: value at the top dose of about 77 µM; % is scaled to controls: 0 for no effect and ±100 for the full control effect
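qHTS, 1536-well: enzyme/substrate mix, compound by pin tool, 5 microM ATP final; RT 60 min; ADP-Glo reagents 1 (45 min) then 2 (30 min); luminescence.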
POLB inh – inhibitors of human DNA polymerase beta; P06746; Pol beta primer extension/strand displacement, fluorescence kinetic; Potency, µM (doses to about 114 µM), for the others: top-dose activity change, negative = inhibition, hits mostly inhibitors; actives 1.3% (n = 340,000); also: potency is read from the fitted curve at half-maximal effect; % is scaled to controls: 0 for no effect and ±100 for the full control effect
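Human Pol beta at 10 nM; strand-displacement substrate 50 nM final. Compound exposure 15 min at room temperature before start, reaction 10 min at room temperature.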
WRN inhibitor – blocks human WRN helicase | Q14191 | WRN helicase unwinding, fluorescent forked duplex, kinetic | Potency, µM (top dose mostly 114 µM), for inactives: top-dose activity change, negative = inhibition, usual class: inhibitors | actives 0.46% (n = 360,000) | AID 651768; also: potency is read from the fitted curve at half-maximal effect; % is scaled to controls: 0 for no effect and ±100 for the full control effect; nearly all actives have a fitted effect of over 55% in size
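WRN at 20 nM final was preincubated with compound for 15 min at room temperature; reaction started with 100 nM forked duplex oligonucleotide carrying fluorophore and quencher plus 2 mM ATP (final). Unwinding followed kinetically by red fluorescence (ex 525/em 598 nm).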
GALK inh confirm – galactokinase (human) inhibition, confirmation | shares compounds with Pol eta inh-1 | purified GALK, Kinase-Glo ATP depletion luminescence | Potency, µM (doses to about 115 µM), for inactives: at the top dose activity, negative = inhibition, usual class: inhibitors | actives 70% (n = 150)
GALK redox cs – redox cycling activity in phenol red-HRP assay | AID 2035 | actives 40% (n = 150) | shares compounds with Pol eta inh-1 | Potency, µM (titrated, usually from 115 µM), without a hit: at the top dose activity change, negative = H2O2 signal, actives largely listed as inhibitors | Phenol red-HRP H2O2 redox cycling, absorbance 600 nm
HEK293 tox – HEK-293 cytotoxicity, GALK inhibitor secondary; shares compounds with Pol eta inh-1; HEK-293 viability, ATP luminescence (CellTiter-Glo), 24/48 h; Potency, µM (titrated, usually from 46.1 µM), for the others: top-dose activity change, negative = cytotoxicity, most hits filed as inhibitors; actives 10% (n = 170); AID 2547; also: potency is read from the fitted curve at half-maximal effect; % is scaled to controls: 0 for no effect and ±100 for the full control effect
Pol kappa inh-2 – confirmation of human DNA polymerase kappa inhibitors; shares compounds with Pol eta inh-1; purified Pol-kappa, fluorescent strand-displacement substrate; Potency, µM, hits mostly inhibitors; actives 76% (n = 920); AID 720501; also: potency is read from the fitted curve at half-maximal effect
Pol eta inh-2 – Pol eta (human) inhibition, cherry-pick confirmation | Potency, µM, usual class: inhibitors | shares compounds with Pol eta inh-1 | AID 720502 | Pol eta primer extension, TAMRA/BHQ fluorescence, 10 min | actives 64% (n = 2,600); also: potency is read from the fitted curve at half-maximal effect
Starred values were filed as active, the others as inactive; ? = inconclusive; . = no result given; [ ] = remark or other dose. Unless noted, calls follow the shape of the dose curve; as a rule, active = well fitted curve in the direction sought with a large enough effect; inconclusive = small, poorly fitted or top-dose-only effect, or another doubt; inactive = no such curve, though single readings can be large; an effect the other way counts as inactive or inconclusive.

SMILES | Pol iota inh | Pol eta inh-1 | Pol kappa inh-1 | PI5P4Ka inh | POLB inh | WRN inhibitor | Pol eta inh-2 | others
Cc1c(NS(=O)(=O)c2cccc(C(=O)OCC(=O)N(C)C3CCCCC3)c2)c(=O)n(-c2ccccc2)n1C | -25% | -13% | 2% | -1 | -17% | 8% | .
O=C(C=C1SCCS1)/C=C/c1ccco1 | 35µM* | 18µM* | ? | -57* | 22µM* | ? | ?
CCNc1ccc(/C=C2\C=Cc3ccccc32)cc1 | 69% | . | -8% | . | . | . | .
COc1ncc2nc(-c3ccc(F)cc3)c(=O)n(Cc3cccs3)c2n1 | . | . | -2%[60.1 µM] | . | . | . | .
CCN1CCN(CCNC(=O)c2ccc3nc(-c4cccc(C)c4)c(-c4cccc(C)c4)nc3c2)CC1 | -1% | -25% | 12% | 11 | 19% | 6%[57.1 µM] | . | GALK inh confirm=?;GALK redox cs=-27%;HEK293 tox=?
Cc1cc(NC(=O)CSc2ncc(C(=O)Nc3ccc(C)c(C)c3)c(=O)n2C)no1 | 31% | -8% | -5%[60.1 µM] | . | -7% | . | .
CCOc1ccc(CN2CCN(S(=O)(=O)c3ccc(NC(C)=O)cc3)CC2)cc1 | 143% | -22% | -5% | 8 | 0% | -10% | .
CCCSC1=N/C(=C\c2ccc([N+](=O)[O-])o2)C(=O)S1 | ? | ? | 20µM* | -70* | 2.8µM* | 22µM* | 76*
N#Cc1cc(C(=O)c2cc(F)ccc2O)cn(-c2nccs2)c1=O | ? | 28µM* | ? | ? | 18µM* | ? | ?
CS(=O)(=O)N1CCN(/[N+]([O-])=N/Oc2ccc([N+](=O)[O-])cc2[N+](=O)[O-])CC1 (tested in a mixture with another compound) | ? | . | -14% | . | . | . | .
COc1ccc(N2Cc3cccc(C(=O)Nc4ccc(Cl)cc4)c3C2=O)cc1 | ? | ? | -32% | . | 13µM* | . | ? | Pol kappa inh-2=?
CC1=NN(c2ccc(Cl)c(C(=O)O)c2)C(=O)/C1=C\c1ccc(-c2ccc(C(=O)O)cc2)o1 | ? | 13µM* | ? | -17 | 16µM* | ? | ? | Pol kappa inh-2=15*
O=[N+]([O-])c1cccc(-c2nc3ccc([N+](=O)[O-])cc3[nH]2)c1 | -16% | ? | -8% | ? | -1% | -12% | .
COc1cc(/C=C2\C(=N)N3N=C(S(=O)(=O)CC(C)C)SC3=NC2=O)ccc1OC(=O)c1ccco1 | . | . | . | . | -22% | . | . | GALK inh confirm=27µM*;GALK redox cs=-4%;HEK293 tox=3%
O=[N+]([O-])c1cc(Br)cc(C=Nc2ccc3c(c2)OCO3)c1O | ? | 79µM* | ? | -51* | 25µM* | -28% | 76*
CC1=C(C#N)C(=O)NC(=O)/C1=C\c1ccc(-c2ccc(C)cc2[N+](=O)[O-])o1 | ? | 50µM* | -13% | -75* | 32µM* | ? | ?
O=[N+]([O-])c1ccc(O)c(C=NNc2ccc(S(=O)(=O)O)cc2)c1 | 22µM* | 6.3µM* | ? | -24 | . | -29% | 54* | Pol kappa inh-2=21*
CCCCSc1nc(O)c(C2OC(=O)c3c2ccc(OC)c3OC)c(=O)n1C (stereo not drawn) | ? | -2% | 3% | -1 | 40% | -21% | .
CCCCn1c(NC(=O)CC)c(C#N)c2nc3ccccc3nc21 | 22% | -17% | -6% | 4 | 2% | -13% | .
CC1(C)CC(=O)C2=C(C1)NC(Nc1nc3ccccc3o1)=NC21CCCCC1 | 17% | -6% | 9% | . | 10% | -2% | . | HEK293 tox=-10%
O[C@H]1C[C@H](c2ccccc2)N(Cc2cccs2)C[C@@H]1n1cc(C2CC2)nn1 | . | -18% | . | 1 | . | -6% | .
COc1ccc(NC(=O)c2c(C)oc3ccc(O)c(CN4CCCCCC4)c23)cc1Cl | -15% | -18% | -27% | . | -16% | . | .
Cc1cn([C@H]2C[C@H](O)[C@@H](/C=C/C(=O)NCc3ccc4c(c3)OCO4)O2)c(=O)[nH]c1=O | . | . | . | 1 | . | -6% | .
COP(=O)(OC)c1ccc(NCc2cc(O)ccc2O)cc1 | 10µM* | 10µM* | ? | -23 | . | 56µM* | 48*
CCOC(=O)C(=O)Nc1nc(-c2ccc3c(c2)CCN3C(=O)C2CC2)c(C)s1 | -11% | 14µM* | -3% | 4 | -6% | 1% | ?
SMILES | Pol iota inh | Pol eta inh-1 | Pol kappa inh-1 | PI5P4Ka inh | POLB inh | WRN inhibitor | Pol eta inh-2 | others
COc1cc(NS(=O)(=O)c2ccc(N/C=C(\C#N)c3nc4cc(Cl)ccc4o3)cc2)nc(OC)n1 | 11% | 35µM* | -3% | ? | -27% | ? | ?
COc1ccc(/C=C2\SC(=S)N(CC3CCCO3)C2=O)cc1 (stereo not drawn) | 122% | -17% | -1% | 18 | -4% | -24% | .
CCOC(=O)/C=C(\C)Sc1cc(O)c2ccccc2c1O | ? | 28µM* | 11% | ? | 35µM* | -26% | . | GALK inh confirm=30µM*;GALK redox cs=19µM*;HEK293 tox=?
Cc1ccc(NC(=O)c2c(NC(=O)C(F)(F)F)sc3c2CCCCC3)cc1 | ? | 50µM* | ? | . | ? | . | ?
COc1ccc(CC(=O)N2CCN(c3ccccc3F)CC2)cc1OC | 33% | -6% | 17% | -7 | 20% | 1%[57.1 µM] | .
O=C(Nc1cccc(Cl)c1)c1ccccc1 | 23% | -7% | -3% | 8 | . | -4% | .
CCOc1ccc(NC(=O)COC(=O)c2ccccc2OCc2ccccc2Br)cc1 | -18% | . | -6% | . | . | . | .
O=C(CC(=O)c1cc(Cl)ccc1O)c1ccccc1 | 12% | -11% | -2% | . | -11% | -14% | .
